HP1b chromo inh – HP1-beta chromodomain-methylated histone interaction inhibition; AlphaScreen HP1-beta / biotin-H3K9me3 peptide binding; Potency, µM (top dose mostly 114 µM), for the others: top-dose activity change, negative = inhibition, hits mostly inhibitors; actives 0.56% (n = 390,000); P83916; also: nearly all actives have a fitted effect of over 70% in size
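HP1-beta protein (50 nM final) preincubated 30 min at room temperature with biotinylated H3(1-18)K9me3 peptide (50 nM) in PBS pH 7.4, 0.01% Tween-20, then compound added for 30 min. AlphaScreen streptavidin donor/nickel chelate acceptor beads (10 ug/mL final), 30 min dark, luminescence read.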
Sfp PPTase inh – Sfp phosphopantetheinyl transferase inhibition | Q9F4F7 | Biochemical Sfp PPTase activity, qHTS | Potency, µM, for the others: largest response in the series, negative = inhibition, usual class: inhibitors | actives 3.5% (n = 310,000) | AID 1490;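 also: the enzyme is Sfp with the accession as filed and its product quenches rhodamine fluorescence; 0% = enzyme reaction without inhibitor and -100% = no enzyme wells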
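Compounds were incubated with enzyme (final 15 nM) for 15 min at room temperature before substrate addition started the reaction. Fluorescence at 525 nm excitation, 598 nm emission was recorded immediately and after 30 minutes.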
JMJD2A Tudor – blocks the human JMJD2A Tudor domain; actives 4.4% (n = 390,000); Potency, µM (top dose mostly 114 µM), without a hit: at the top dose activity change, negative = inhibition, hits mostly inhibitors; AlphaScreen JMJD2A-Tudor / H3K4me3 peptide binding; O75164; also: % is scaled to controls: 0 for no effect and ±100 for the full control effect; nearly all actives have a fitted effect of over 50% in size
BAZ2B inh – BAZ2B (human) inhibition. AID 504333. actives 4.4% (n = 360,000). AlphaScreen BAZ2B-H3K14Ac peptide displacement. Q9UIF8. Potency, µM (doses to about 114 µM), without a hit: top-dose activity change, negative = inhibition, most hits filed as inhibitors; also: % is scaled to controls: 0 for no effect and ±100 for the full control effect; nearly all actives have a fitted effect of over 60% in size
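Protein-peptide AlphaScreen: BAZ2B 50 nM, b-H3K14Ac 50 nM, 1x PBS pH 7.4 + 0.01% Tween-20. Preincubation 30 min RT; cpd 30 min RT (top 110 uM); beads 20 min RT, light-protected.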
G9a inh – inhibitors of human histone lysine methyltransferase G9a | Potency, µM (titrated, usually from 102 µM), without a hit: at the highest dose activity, negative = inhibition, actives largely listed as inhibitors | actives 8.8% (n = 350,000) | G9a H3K9 monomethylation, AlphaScreen, 2 h | AID 504332 | Q96KQ7; also: % is scaled to controls: 0 for no effect and ±100 for the full control effect; nearly all actives have a fitted effect of over 75% in size
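Signal arises when biotinylated H3K9 peptide, once monomethylated, bridges streptavidin donor and antibody-captured acceptor beads. Enzyme at 20 nM was preincubated 15 min with test compounds; peptide 500 nM and SAM 20 uM then reacted for 2 h.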
PLK1 PBD block – inhibitors of human PLK1 polo-box domain binding; Potency, µM, without a hit: max response, negative = inhibition, usual class: inhibitors; Plk1 PBD binding of FITC phosphopeptide, fluorescence polarization; actives 2.8% (n = 360,000); P53350; also: series mostly up to about 57 µM; % is scaled to controls: 0 for no effect and ±100 for the full control effect; nearly all actives have a fitted effect of over 65% in size
Target sequence (P53350 whole entry, looked up, the tested form may be a part): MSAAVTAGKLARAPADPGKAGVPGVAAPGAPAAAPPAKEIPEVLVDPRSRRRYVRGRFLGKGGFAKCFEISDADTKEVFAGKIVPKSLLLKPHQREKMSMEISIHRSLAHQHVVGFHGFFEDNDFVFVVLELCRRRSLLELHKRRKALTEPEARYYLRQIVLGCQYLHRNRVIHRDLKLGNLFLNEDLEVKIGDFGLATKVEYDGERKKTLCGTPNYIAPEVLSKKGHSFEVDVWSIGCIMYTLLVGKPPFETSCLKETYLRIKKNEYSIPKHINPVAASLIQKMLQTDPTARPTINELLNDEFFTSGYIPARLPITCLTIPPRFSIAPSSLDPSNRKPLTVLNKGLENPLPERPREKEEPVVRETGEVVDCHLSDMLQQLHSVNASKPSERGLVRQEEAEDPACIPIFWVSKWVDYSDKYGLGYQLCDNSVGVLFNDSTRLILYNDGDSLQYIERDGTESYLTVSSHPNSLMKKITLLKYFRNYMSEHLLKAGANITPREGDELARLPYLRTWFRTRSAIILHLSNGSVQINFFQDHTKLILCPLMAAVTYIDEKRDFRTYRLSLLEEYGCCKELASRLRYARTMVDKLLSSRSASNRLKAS
An asterisk follows results filed as active; ? = inconclusive; . = not tested or not shown; [ ] = another dose, or the depositor's remark. Most compounds without a hit are left out; they make up all but 12% or so of the library. Calls follow the shape of the dose curve; as a rule, active = well fitted curve in the direction sought with a large enough effect; inconclusive = small, poorly fitted or top-dose-only effect, or another doubt; inactive = no such curve, though single readings can be large; an effect the other way counts as inactive or inconclusive. Potency is read from the fitted curve at half-maximal effect.

SMILES | HP1b chromo inh | Sfp PPTase inh | JMJD2A Tudor | BAZ2B inh | G9a inh | PLK1 PBD block
CN(C)S(=O)(=O)c1cc(NC(=O)COC(=O)/C=C/c2ccco2)ccc1Cl | ? | ? | 56µM* | ? | ? | -27%
O=C(NCCc1nc2ccccc2n1Cc1ccc(F)cc1)c1ccco1 | 24% | . | -16% | -7% | -4%[59 µM] | .
C=CCOc1ccc(/C=N/Nc2ccccn2)cc1OC | 29% | ? | -7% | -5% | 15% | -25%
O=C(CNC(=O)c1ccccc1)N/N=C/c1cc(Br)ccc1O | 43% | 7% | -4% | 8% | 23%[59 µM] | 6%
O=C(CSc1nnc(CNC(=O)c2ccccc2F)o1)c1ccccc1 | 1% | ? | ? | 7% | 71µM* | ?
O=c1[nH]c(/C=C\c2cccs2)nc(O)c1[N+](=O)[O-] | -8% | 1% | ? | -30% | ? | ?
CN(CC1CCOCC1)C(=O)CC1C(=O)NCCN1Cc1cccc(C(F)(F)F)c1 (centres undefined) | 49% | 11% | -6% | 3% | 3%[12.7 µM] | -17%
O=C(c1cccc(F)c1)N1CCC2(CCCN(c3cccc(-c4ccccc4)c3)C2)CC1 | . | 0% | . | . | 0%[12.7 µM] | .
COc1ccc(C)cc1S(=O)(=O)NCC(c1ccc2c(c1)OCO2)N1CCN(C)CC1 (centres undefined) | 22% | . | -4% | 9% | 11µM* | -4%
O=C(NCc1ccncc1)c1cc2ccccc2nc1Cl | 16% | 11% | -12% | -17% | 45µM* | -7%
O=C(NCCc1ccc(Cl)cc1)c1ccc(CS(=O)Cc2cccc(Cl)c2)o1 (centres undefined) | 19% | . | -16% | ? | -25%[59 µM] | .
Cc1ccc(-n2c(C)cc3c2CC(C)(C)CC3=O)cc1C | -28% | 9% | 56µM* | ? | ? | -9%
O=C(CN1CCCCCC1)NCCc1ccc(F)cc1 | ? | ? | 3.5µM* | 50µM* | 8.9µM* | -16%
COc1ccc(C(CNC(=O)c2cccc(S(=O)(=O)Nc3ccc(F)cc3)c2)N2CCCCC2)cc1 (centres undefined) | 4% | . | -23% | . | . | -5%
COc1ccc(C(=O)/C=C2/C(=O)Nc3ccccc32)cc1OC | 20% | 0% | -15% | -8% | -50% | -23%
CC(C)c1ccccc1NC(=O)COc1ccc2c(=O)c(Oc3ccc4ccccc4c3)coc2c1 | . | 8% | . | -5% | 1%[59 µM] | .
Cc1cc(C(=O)O)ccc1-c1ccc(/C=C2\NC(=O)N(Cc3ccc(F)cc3)C2=O)o1 | 11%[57 µM] | ? | ? | 40µM* | 28µM* | ?
Cc1ccc(CN2CCN(/N=C\c3cccc([N+](=O)[O-])c3)CC2)cc1 | 35µM* | -6% | 45µM* | 28µM* | 28µM* | -1%
NSc1nc(N)c2nc(-c3ccccc3)c(-c3ccccc3)nc2n1 | 2% | -17% | -31% | -24% | 6.3µM* | 13µM*
O=C(CCn1cnc2ccccc21)N/N=C/c1ccc(O)cc1 | 38% | -3% | -1% | 1% | 23%[59 µM] | -5%
CC(=O)N/C(=C\c1ccccc1)C(=O)OCc1ccc(F)cc1 | 33% | 13% | -2% | 4% | 58% | -7%
C=CCc1cc(/C=C/c2nc(O)c([N+](=O)[O-])c(=O)[nH]2)cc(OC)c1O | -6% | -7% | -26%[57.1 µM] | ? | 50µM* | -21%
O=C(O)C1Cc2ccccc2CN1S(=O)(=O)/C=C/c1ccccc1 (centres undefined) | 38% | -7% | -15% | 79µM* | 14µM* | -3%
CCCn1c2ccccc2c2cnn(CC(=O)N3CCN(c4ccccc4)CC3)c(=O)c21 | 7% | . | -22% | -13% | -28%[59 µM] | .
CCOc1ccc2c(c1)c(=O)c(C(=O)c1ccc3c(c1)OCO3)cn2Cc1cccc(F)c1 | 28% | . | -7% | -19%[57.1 µM] | 4%[59 µM] | .
SMILES | HP1b chromo inh | Sfp PPTase inh | JMJD2A Tudor | BAZ2B inh | G9a inh | PLK1 PBD block
Cc1ccc(Nc2c(-c3ccc(C)o3)nc3ccccn23)cc1 | -14% | . | ? | . | . | .
CC(Oc1ccc2c(-c3ccccc3)cc(=O)oc2c1)C(=O)NC(Cc1c[nH]c2ccc(O)cc12)C(=O)O (centres undefined) | 11% | -1% | ? | ? | . | -19%
CCOC(=O)c1c(NC(=O)CSc2nncs2)sc(C)c1-c1ccccc1 | 28% | -19% | -24% | -25% | ? | 1%
COc1cc(C(C#N)N2CCC(c3ccccc3)=N2)ccc1O (centres undefined) | 23% | 4% | -5% | -1% | 10µM* | -9%
CCN(CC(=O)NCc1cccs1)C(=O)c1ccc(Cl)c(Cl)c1 | 18% | . | -15% | . | . | -4%
O=C(CCCC(=O)N(c1cccc(F)c1)C(C(=O)NC1CCCC1)c1ccc(O)cc1)Nc1ccccn1 (centres undefined) | 3% | 12% | 79µM* | -16% | -26% | ?
CCCc1cc(=O)n2nc(N3CCC(C(=O)NCc4ccco4)CC3)sc2n1 | -4% | 5% | 25µM* | -1% | 7% | 24µM*
CCOC(=O)c1ccc(NC(=O)CSc2ccc3ccccc3n2)cc1 | 43% | . | -8% | -2% | 7%[59 µM] | .
CCCn1c(CN2CCN(c3ccc(OC)cc3)CC2)nc2c1c(=O)[nH]c(=O)n2C | 23% | . | -20% | -15% | 25µM* | .
COc1ccc(C(=S)N2CCN(C)CC2)cc1 | -8% | 25µM* | 2% | 11% | -7%[12.7 µM] | 27µM*
COCCn1c(SCC(=O)c2ccccc2)nc2ccccc2c1=O | -6% | -10% | 3% | 5% | -7% | -22%
CC1CCN(C(=O)COC(=O)c2ccc3c(c2)C(=O)N(Cc2ccco2)C3=O)CC1 | 28% | . | -14% | -13% | 56µM* | 4%
O=C1C(=O)N(Cc2ccco2)C(c2cccs2)/C1=C(\O)c1cccc([N+](=O)[O-])c1 (centres undefined) | 32% | 45µM* | -19% | -30% | 24%[59 µM] | -6%
N#CC1=C2Sc3ccccc3N2CCCC1=O | 30% | 15% | -12% | -19% | -5%[59 µM] | 1%
CCCCCOc1ccc(N2C(=O)CC(N(O)c3ccccc3)C2=O)cc1 (centres undefined) | 18% | -4% | -19% | -2% | 50µM* | -4%
CCc1ccccc1NC(=O)CSc1nnc(CC)c(CC)n1 | 36% | . | 8% | 3% | -2%[59 µM] | .
COc1cc(/C=N/Nc2ccccn2)cc(OC)c1O | 15% | 35µM* | -25% | -17% | 28µM* | -22%
S=C(NCCc1ccccc1)Nc1c(Cl)cccc1Cl | 56% | 32µM* | 1% | -7% | ? | 27µM*
Cc1ccc(NC2=NCC(=O)N2Cc2ccccc2)c(C)c1 | 21% | 8% | -17% | 11% | -18%[59 µM] | -8%
CC(=O)N1CCN(C(=S)c2ccc([N+](=O)[O-])cc2)CC1 | -6% | -10% | ? | -2% | 22µM* | ?
CC(C)N(Cc1ccccc1)C(=O)CN1C(=O)NC2(CCCC2)C1=O | 42% | . | 7% | 4% | -4%[59 µM] | 1%
N#Cc1c(-c2ccc(Cl)cc2)no[n+]1[O-] | . | . | -26% | . | . | .
O=C(CSC1=Nc2ccccc2C2=NC(Cc3c[nH]c4ccccc34)C(=O)N12)NC1CCCCC1 (centres undefined) | 2% | -12% | -13% | -8% | 50µM* | -11%

Bioassay records (PubChem BioAssay)
